Data on 24 compounds can be found in PubChem BioAssay AID1259240 (Keith Lab, Institute of Cancer Science, University of …, 2017).

A number with no mark means an inactive call. Calls of active or inactive are those of the source. No stated cut-off is given here; in the data, active means fold change mostly below about -2 (no sharp cut-off); inactive means mostly above about -1.8.

This assay can be described thus: TERT promoter activity modulators, primary screen, cell-based, luciferase reporter, human (AID 1259240). The conditions noted are these: A2780 TERT promoter luciferase reporter, 16 h; at 20 µM, fold versus average of vehicle-only wells.
Regarding `CC1=CC(=O)OC1Cc1ccc2ccccc2n1` (centres undefined), the fold change is -1.06.
Regarding `COC(=O)CN1C(=O)CN(c2nc(C)cc(C)n2)C1=O`, the fold change is -1.08.
On the same count and under the same terms, the value for `c1ccc(CN2CCN(c3nnc(Cc4cccnc4)c4ccccc34)CC2)cc1` was 1.04.
For the compound `COc1ccc(Nc2c(-c3cccc(O)c3)nc3ncccn23)cc1`, the fold change was 1.03.
Same read-out and setting: the value for `O=C(NCC1(c2ccccc2)CCCC1)c1ccc2c(=O)n3c(nc2c1)CCCCC3` was -1.33.
On the same count and under the same terms, the value for `O=c1nc2s/c(=C\c3ccco3)c(=O)n2nc1Cc1ccc(Cl)cc1` was -1.46.
The same measure, in the same setting: the value for `Brc1ccc2c(c1)CN(Cc1ccc3c(c1)OCO3)CO2` was -1.55; that for `O=C(NCc1ccc(Cl)cc1)Nc1ccc2snnc2c1` was -1.36.
As for `CN(C)c1ccc(/C=C2/SC(=S)NC2=O)cc1`, the fold change is -4.47 (active).
On the same count and under the same terms, the value for `Cc1cc(C)cc(-c2nc(-c3cccnc3)no2)c1` was -2.32 (active); that for `CN(CC(=O)NCC1CCCO1)S(=O)(=O)c1ccc2c(c1)c(=O)n(C)c(=O)n2C` (centres undefined) was 1.06; that for `COCCn1c(C)cc(C(=O)CSc2nnc3c(C)cc4ccccc4n23)c1C` was 1.96.
Consider `CCOC(=O)N1CCC(Nc2c(NC3CCC(C)CC3)c(=O)c2=O)CC1` (centres undefined), for which the fold change is 1.1.
As to `Cc1ccn2c(NC(=O)CC(C)C)c(-c3ccc(F)cc3)nc2c1`, the fold change is -2.38 (active).
For `CC(C)n1cnc2cc(NCc3ccccn3)ccc21`, the fold change is -1.44.
Turning to `Cc1cccc(CCn2c(=O)c3ccccc3n(Cc3cc(=O)n4ccccc4n3)c2=O)c1`, the fold change is -1.38.
Consider `COc1cc2c(=O)c(S(=O)(=O)c3ccccc3)cn(Cc3ccccc3Cl)c2cc1OC`, for which the fold change is -1.09.
The same measure, in the same setting: the value for `CCc1ccc2c(c1)c1n[nH]c(=S)nc1n2CC` was 1.17; that for `Cn1c(=O)oc2cc(S(=O)(=O)N3CCC(C(=O)Nc4nccs4)CC3)ccc21` was 1.31.
Turning to `Cn1c(SCC(=O)N2CCOCC2)nnc1-c1c[nH]c2ccccc12`, the compound was classed as inactive.
With `Cc1ccc2nc(NC3=NCN(Cc4ccco4)CN3)nc(C)c2c1`, the fold change is 1.
The same measure, in the same setting: in the case of `Cc1noc(C(=O)Nc2cccnc2Cl)c1Cl` it was 1.48; in that of `c1ccc2c(c1)nc(N1CCN(C3CCCCC3)CC1)c1nncn12`, 1.24.
Same read-out and setting: the value for `C=CCNC(=O)CSc1nc(-c2cccs2)cc(C(F)(F)F)n1` was -1.55.
